The panel holds about 83,000 compounds, 20% with a hit somewhere; the sample as a whole holds those more often.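 Each cell line was grown in a 96-well plate and treated with one concentration of compound for 48 hours. Values below 10 were considered active.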 Activity calls are given as the source filed them.

In this assay the test system is IGROV1 ovarian. Briefly: NCI-60 one-dose screen, 48 h (100 = growth as untreated, 0 = no growth, -100 = all killed). The following applies: 10 µM unless noted.
In the case of `C=C1C(=O)O[C@H]2[C@H]1CC/C(COC(=O)c1ccc(Cl)nc1)=C\CC[C@@]1(C)O[C@@H]21`, the growth was 13.1% (inactive).

For `COc1ccc(/C=N/C2=NNC(C)(c3ccccc3O)N2C(Cc2c[nH]c3ccccc23)C(=O)O)cc1` (stereo not drawn), the growth was 16.7% (inactive).

With `COc1ccc(/C=C/C(=O)/C=C(/C=C/c2ccc(OC)c(OC)c2OC)OB(F)F)c(OC)c1OC`, the growth was 26.3% (inactive).

For the compound `Cc1cc(N2CCOCC2)nc(N(CCNc2ccnc3cc(Cl)ccc23)Cc2ccco2)n1`, the growth is 40.7% (inactive).

Consider `NN=C(c1ccc(Cl)cc1)c1ccc(Cl)cc1`, for which the growth was 119% (inactive).

As for `Cc1cc2c(cc1C)N(C(=O)CCl)CCN2C(=O)CCl`, the growth was -61.8% (active).

On to `COc1cccc(/C=N/C(=S)NC2(C)C3CCC(C3)C2(C)C)c1O` (stereo not drawn), for which the growth was 64.3% (inactive).

Take `CC(=O)c1cc2c(N)c(C(=O)Nc3cccc(Cl)c3)sc2nc1C`: the growth is 92.3% (inactive).

In the case of `CCOC(=O)c1cnc2c(OC)ccc(OC)c2c1Cl`, the growth is 117% (inactive).

`CCOc1cccc(Nc2nc(N)nc3[nH]c4ccc(O)cc4c23)c1`: the growth was 16.7% (inactive).

Turning to `CC(C)CCC[C@@H](C)[C@H]1CC[C@H]2[C@@H]3CC=C4N(c5ccccc5)C(=O)CC[C@]4(C)[C@H]3CC[C@]12C`, the growth was 99.1% (inactive).

Consider `C=C(C)[C@@H]1C/C=C(\COC(=O)[C@H](OC(C)=O)C(NC(=O)c2ccccc2)c2ccccc2)CC[C@H]2O[C@]2(C)CC/C=C(\C)CC1` (stereo partly drawn), for which the growth is 45.9% [5 µM] (inactive).

On to `C/C(=N/NC(=O)Cn1c2ccccc2c2ccncc21)c1cccs1`, for which the growth is 90.6% (inactive).

These data come from PubChem BioAssay (NCI).
